The whole screen tested about 370,000 compounds, of which about 5,400 (1.5%) were called active. Only a selection was taken, and actives are over-represented in it overall. Unmarked numbers belong to inactive results.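 The calls were made as follows: active = activation above the mean of all tested compounds plus 3 SD (cut at about 5.5% in these data); inactive = the rest.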
The molecules below were run on DAF-12 nuclear receptor (Haemonchus contortus) (assay: hcDAF-12 driven luciferase reporter activation – cell-based, luminescence, HEK293, lit1-tk-luc reporter, primary screen (AID 652067;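 also: 100% = response to 3 µM Δ7-dafachronic acid high control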)). Conditions: HEK293 hcDAF-12 lit1-tk-luc reporter, at 6.8 µM, hits give high values, 0% DMSO, 100% Δ7-dafachronic acid.
`O=C(O)c1cccc(NC(=S)N/N=C/c2c[nH]c3ccccc23)c1` was tested, and the activation was 5.99% (active). `CCCC[C@H](C(=O)N(CC)c1ccccc1)[C@@H](O)c1ccc2ccccc2c1` gave an activation of -1.18%. In the case of `N#Cc1c(C(F)(F)F)cc(-c2ccc(Cl)cc2)nc1SCC(=O)O`, the activation is reported as 6.47% (active). Work on `COC(=O)[C@]12C[C@H](CC(=O)NCCc3ccccc3OC)C(=O)N(Cc3ccco3)C1=C[C@H](C(C)C)O[C@@H]2C1CC1` yielded an activation of -3.62%. With `Clc1cccc(-c2nc3nc4ccccc4nc3n2Cc2ccco2)c1` the activation was 7.47% (active). For `COc1cccc(NC(=O)CN(C)C(=O)CSC(=S)N2CCCC2)c1`, the activation was 0.17%. With `CCc1ccc2[nH]c(=O)c(Cc3ccccc3)c(O)c2c1` the activation was 0.62%. For `CCOc1ccc2[nH]c(=S)sc2c1`, the activation was -0.28%. `COc1ccccc1NC(=O)c1c(Br)cnn1C` was tested, and the activation was -1.66%. `CCOC(=O)C1CSCCS(=O)(=O)N1Cc1ccc(Cl)cc1` (stereo not drawn) was tested, and the activation was -2.38%. With `Cc1ccsc1C(=O)NC1CCCCC1C` (stereo not drawn) the activation was -1.43%. With `O=C(NC1CCCC1)c1cc(-c2ccccc2)on1` the activation was 4.69%. For `Cc1cc(C)nc(Nc2n[nH]c(-c3ccccc3N)n2)n1`, the activation was 8.9% (active). With `O=C(C1CCCN1S(=O)(=O)c1ccccc1)N1CCc2ccccc2C1` (stereo not drawn) the activation was -0.91%. `COCCCNC(=O)C[C@H]1C[C@@]2(C(=O)OC)C(=C[C@H](C(C)(C)C)O[C@@H]2C)N(Cc2ccc3c(c2)OCO3)C1=O` showed an activation of -1.12%. With `O=C1CCCCN1CCCC(=O)N1CCCC(Nc2ccc(F)cc2)C1` (stereo not drawn) the activation was -0.38%. `COc1ccc(-n2c(SCC(=O)Nc3ccccc3-c3ccccc3)nnc2-c2cccnc2)cc1` showed an activation of -2.71%. Work on `O=C(Cn1c(-c2ccc(Cl)cc2)noc1=O)N1CCN(c2ccccc2F)CC1` yielded an activation of -0.55%. With `Cc1cccc(C(=O)N2CCc3c([nH]c4ccccc34)C2CC(C)C)n1` (stereo not drawn) the activation was 6.78% (active). `COC[C@@H]1CCCN1c1ccc2c(c1)O[C@H](C)CCN(C1CC1)S2(=O)=O` was tested, and the activation was -0.65%. `CCOc1ncccc1C(=O)OCC(=O)c1c[nH]c2ccccc12` gave an activation of 4.68%. `NS(=O)(=O)c1cc(C(=O)NCCOc2ccccc2)c(Cl)cc1Cl` was tested, and the activation was -2.95%. With `O=C(/C=C/c1cnc2ccccc2n1)NC1CCCCCC1` the activation was 8.85% (active). Work on `COc1ccc(OC)c(-n2cc3c(=O)n(C)c(=O)n(C)c3c2)c1` yielded an activation of -1.87%. `Cc1ccc(-n2c(SCC(=O)Nc3ccc(S(=O)(=O)Nc4nccs4)cc3)nnc2-c2cccnc2)cc1` was tested, and the activation was -2.17%. In the case of `Oc1ccc(/C=C/c2c(F)cccc2F)c2cccnc12`, the activation is reported as -3.66%. In the case of `O=C(/C=C/c1ccccc1[N+](=O)[O-])OCC(=O)N1CCCC1`, the activation is reported as 3.54%. In the case of `COc1cc(/C=C(\C#N)C(=O)Nc2ccc3ccccc3c2)c([N+](=O)[O-])cc1OC`, the activation is reported as 5.84% (active). For `COc1ccccc1C(=O)NCc1nnc(SC(C)C(=O)Nc2nccs2)n1C` (stereo not drawn), the activation was 6.99% (active). `CCOC(=O)C1CCN(C(=O)C(C)(C)NC(=O)Nc2ccccc2Cl)CC1` gave an activation of -0.1%. `Cc1ccc(-c2nnc(SCC(=O)Nc3ccc(Oc4ccccc4)cc3)n2Cc2ccco2)cc1` showed an activation of -2.76%. Work on `COc1ccc(CNC(=O)COc2ccccc2C(=O)c2cnn(-c3ccccc3)c2)cc1OC` yielded an activation of 3.06%. `CCc1c(C)nc2c(OC)cccc2c1Cl` gave an activation of -0.4%. With `CCCN1C(=O)c2[nH]nc(-c3ccccc3)c2C1c1ccccc1` (stereo not drawn) the activation was -1.32%. For `C[C@H]1[C@H](c2ccccc2)Oc2cc(Br)ccc2S(=O)(=O)N1Cc1cccc(F)c1`, the activation was -0.73%. `CC(c1ccc(N)cc1)c1cn(C)c2ccccc12` (stereo not drawn) was tested, and the activation was -2.32%. For `O=C(CCOc1ccccc1)NCc1ccccc1`, the activation was 0.79%. With `CSc1ccc(Oc2cccc3c2S(=O)(=O)N([C@H](C)c2ccccc2)C[C@@H](COCc2ccccc2)O3)cc1C` the activation was 0.01%. For `COC(=O)N1Cc2ccnnc2CC1c1ccccc1Br` (stereo not drawn), the activation was -2.69%. With `O=C(c1cc(C2CCCCN2S(=O)(=O)c2ccccc2)on1)N1CCOCC1` (stereo not drawn) the activation was -0.3%. `Cc1c(NC(=S)NCc2ccc(F)cc2)cccc1[N+](=O)[O-]` gave an activation of -2.35%. With `c1ccc(Cc2c(-c3ccco3)nc3c4ccccc4ccn23)cc1` the activation was 12% (active). `Cc1ccccc1C(=O)Nc1ccccc1Sc1ccccc1` showed an activation of -0.9%. `O=C(C(=O)N1CCC(CNC(=O)c2cccnc2Cl)CC1)c1cccs1` was tested, and the activation was -0.06%. `CC1(C)OC(=O)C2=C(CC(CCc3ccccc3)OC2c2ccc(Cl)cc2)O1` (stereo not drawn) showed an activation of -1.84%. For `CC(Sc1ncnc2c1cnn2-c1ccccc1)C(=O)Nc1ccc(N2CCOCC2)cc1` (stereo not drawn), the activation was 1.44%. Molecule `O=C(c1cc2ccccc2o1)N1CCN(Cc2ccccc2)CC1` has an activation of -2.1%. For `Cc1nc(SCC(=O)NC2CCCC2)[nH]c(=O)c1C`, the activation was 5.79% (active). `O=C(CNC(=O)c1ccc2ccccc2c1)Nc1ncccc1O` was tested, and the activation was 0.18%. For `CCCCN(CC)C(=O)c1ccccc1Oc1ccccc1`, the activation was -2.5%. Work on `CCc1ccc(C2=CC(=O)CC(C)(C)C2=O)cc1` yielded an activation of 1.24%. `COC(=O)c1ccc(NC(=S)Nc2cccc(C)n2)cc1` showed an activation of 1.84%. `c1csc(-c2nnc(SCc3nc4ccccc4[nH]3)o2)c1` gave an activation of 0.87%. In the case of `CCCCn1c(N)c(N(CC(C)C)C(=O)c2cccc(S(=O)(=O)N3CC(C)OC(C)C3)c2)c(=O)[nH]c1=O` (stereo not drawn), the activation is reported as 6.01% (active). `O=C(CSc1nc2ccccc2n1Cc1ccccc1Cl)N/N=C\c1c[nH]c2ccccc12` was tested, and the activation was 1.72%. Work on `COc1ccc(N2CCN(CCNS(=O)(=O)c3ccc(C(C)(C)C)cc3)CC2)cc1` yielded an activation of -4.56%. With `c1ccc(C2CNCc3c2ccc2ccccc32)cc1` (stereo not drawn) the activation was 6.29% (active). Molecule `COc1ccc(C(=O)OCCN2CCN(C3CN(Cc4cn(Cc5ccccc5F)nn4)S(=O)(=O)C3)CC2)cc1OC` (stereo not drawn) has an activation of -3.13%.

From PubChem BioAssay AID652067 (The Scripps Research Institute Molecular Screening Center, 2013)
